The record followed here is PubChem BioAssay (NCI).

A short description of experiment [1]: NCI Yeast Anticancer Drug Screen. Data for the rad50 strain (AID 155).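 Also: 0% = growth of vehicle-only cultures of the same strain.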 To be noted: S. cerevisiae rad50 strain growth inhibition, active compounds read high. Put shortly:
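Yeast carrying a defined DNA repair defect were exposed to test compounds, and growth was compared with vehicle-treated controls to give percent inhibition.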

Experiment [2] in a line: NCI Yeast Anticancer Drug Screen. Data for the mec2-1 strain (AID 157). Particulars: S. cerevisiae mec2-1 strain, active compounds read high. The method, boiled down:
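Test agents were screened against the mec2-1 yeast strain, with defined DNA repair or cell cycle alteration. Growth was scored as inhibition against vehicle-only controls.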

Experiment [3] in a line: NCI Yeast Anticancer Drug Screen. Data for the sgs1 mgt1 strain (AID 161).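 Also: 0% = growth of cultures given vehicle only.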 Particulars: S. cerevisiae sgs1 mgt1 strain, active compounds read high. Put shortly: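 Read-out: growth inhibition vs vehicle controls. Cells: mutant yeast strain deficient in DNA damage repair.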
Experiment [4] is described as follows: NCI Yeast Anticancer Drug Screen. Data for the cln2 rad14 strain (AID 165).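 Also: 0% = growth equal to vehicle treated cultures.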 Particulars: S. cerevisiae cln2 rad14 strain, active compounds read high. The method, boiled down:
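Growth of compound-exposed yeast (cln2 rad14 genotype) measured and expressed as inhibition relative to vehicle.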

Experiment [5] in a line: NCI Yeast Anticancer Drug Screen. Data for the bub3 strain (AID 167). To be noted: S. cerevisiae bub3 mutant strain, active compounds read high. Put shortly: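 Compounds were applied to a genetically altered yeast strain carrying a cell-cycle control defect. Growth inhibition was scored against vehicle-treated controls.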
Experiment [6] is described as follows: NCI Yeast Anticancer Drug Screen. Data for the mlh1 rad18 strain (AID 175). Particulars: S. cerevisiae mlh1 rad18 strain growth inhibition, active compounds read high. The method, boiled down:
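In this whole-cell yeast screen, a strain with altered DNA damage repair is challenged with compound, and its growth is measured against matched vehicle-treated controls.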

[7] abbreviates: at 5.0 µM (retest, dose inferred, filed as 0.5).
[8] abbreviates: at 50.0 µM (retest, dose inferred, filed as 5.0).

Molecules are shown by their SMILES. This is part of a sample that, as a whole, favours compounds with a hit. Of some 79,000 tested, about 15% had one in any assay. Unmarked numbers belong to inactive results. Calls of active or inactive are those of the source. Rule as the data show it: active = growth inhibition above about 70%; inactive = the rest.

Turning to `O=C1C=CC(=O)C(Sc2ccccc2)=C1`, the growth inhibition was -3% in experiment [1] (setting [7]); 98% (active) in experiment [1] (setting [8]); 96.8% (active) in experiment [1] (at 50.0 µM); 7% in experiment [2] (setting [7]); 99% (active) in experiment [2] (setting [8]); 98.9% (active) in experiment [2] (at 50.0 µM). For the same molecule, the growth inhibition in experiment [3] (setting [7]) is -4%; in experiment [3] (setting [8]) it was 98% (active); in experiment [3] (at 50.0 µM) it was 89.5% (active); in experiment [4] (setting [7]), -14%; in experiment [4] (setting [8]), 93% (active); in experiment [4] (at 50.0 µM), 93.3% (active). The growth inhibition was -10% in experiment [5] (setting [7]); 99% (active) in experiment [5] (setting [8]); 94.1% (active) in experiment [5] (at 50.0 µM); 24% in experiment [6] (setting [7]); 98% (active) in experiment [6] (setting [8]); 95.3% (active) in experiment [6] (at 50.0 µM).

As to `CCCCN(CCC=C1c2ccccc2Oc2ccccc21)CCCC`, the growth inhibition in experiment [1] (setting [7]) was 7%; in experiment [1] (setting [8]) it was 99% (active); in experiment [1] (at 50.0 µM), 99.7% (active); in experiment [2] (setting [7]), 4%; in experiment [2] (setting [8]) it was 99% (active); in experiment [2] (at 50.0 µM), 99.7% (active). Moreover, the growth inhibition was 9% in experiment [3] (setting [7]); 99% (active) in experiment [3] (setting [8]); 99.7% (active) in experiment [3] (at 50.0 µM); 4% in experiment [4] (setting [7]); 99% (active) in experiment [4] (setting [8]); 99% (active) in experiment [4] (at 50.0 µM). Further, the growth inhibition in experiment [5] (setting [7]) was 6%; in experiment [5] (setting [8]) it was 99% (active); in experiment [5] (at 50.0 µM) it was 11.7%; in experiment [6] (setting [7]), 5%; in experiment [6] (setting [8]) it was 99% (active); in experiment [6] (at 50.0 µM) it was 99.6% (active).

`Cc1nc(N)sc1N=Nc1cccc(Cl)c1Cl`: the growth inhibition in experiment [1] (setting [7]) was -5%; in experiment [1] (setting [8]), 39%; in experiment [1] (at 50.0 µM) it was 71.5% (active); in experiment [2] (setting [7]), -8%; in experiment [2] (setting [8]) it was 56%; in experiment [2] (at 50.0 µM), 50.4%. Moreover, the growth inhibition in experiment [3] (setting [7]) was 3%; in experiment [3] (setting [8]), 70% (active); in experiment [3] (at 50.0 µM), 66.2%; in experiment [4] (setting [7]), 0%; in experiment [4] (setting [8]) it was 4%; in experiment [4] (at 50.0 µM) it was 53.8%. Besides, the growth inhibition was -2% in experiment [5] (setting [7]); 23% in experiment [5] (setting [8]); 75.8% (active) in experiment [5] (at 50.0 µM); 21% in experiment [6] (setting [7]); 79% (active) in experiment [6] (setting [8]); 84.2% (active) in experiment [6] (at 50.0 µM).

With `CN1C=CC(C(O)(c2ccccc2)c2ccccc2)CC1` (stereo not given), the growth inhibition in experiment [1] (setting [7]) was -2%; in experiment [1] (setting [8]) it was 1%; in experiment [1] (at 50.0 µM) it was 1.25%; in experiment [2] (setting [7]), -6%; in experiment [2] (setting [8]) it was 8%; in experiment [2] (at 50.0 µM), 19.3%. For the same molecule, the growth inhibition in experiment [3] (setting [7]) is 2%; in experiment [3] (setting [8]), 0%; in experiment [3] (at 50.0 µM) it was 10%; in experiment [4] (setting [7]), -5%; in experiment [4] (setting [8]), 4%; in experiment [4] (at 50.0 µM), 51.6%. Moreover, the growth inhibition in experiment [5] (setting [7]) is -5%; in experiment [5] (setting [8]) it was -3%; in experiment [5] (at 50.0 µM), 16.7%; in experiment [6] (setting [7]), -4%; in experiment [6] (setting [8]), 5%; in experiment [6] (at 50.0 µM), 22.8%.

As for `Cc1cc(Br)c(N2C3=C(CC4=C2CCCC4=O)C(=O)CCC3)c(Br)c1`, the growth inhibition in experiment [1] (setting [7]) was 17%; in experiment [1] (setting [8]), 90% (active); in experiment [1] (at 50.0 µM), 96.8% (active); in experiment [2] (setting [7]) it was 7%; in experiment [2] (setting [8]), 89% (active); in experiment [2] (at 50.0 µM), 97.8% (active). In addition, the growth inhibition in experiment [3] (setting [7]) is -3%; in experiment [3] (setting [8]) it was 80% (active); in experiment [3] (at 50.0 µM), 97.8% (active); in experiment [4] (setting [7]), 10%; in experiment [4] (setting [8]), 94% (active); in experiment [4] (at 50.0 µM), 93.5% (active). Besides, the growth inhibition was -10% in experiment [5] (setting [7]); 95% (active) in experiment [5] (setting [8]); 98.2% (active) in experiment [5] (at 50.0 µM); 16% in experiment [6] (setting [7]); 97% (active) in experiment [6] (setting [8]); 97.8% (active) in experiment [6] (at 50.0 µM).

In the case of `C/C(CCSCc1ccccc1)=N/NC(N)=S`, the growth inhibition was 6% in experiment [1] (setting [7]); 44% in experiment [1] (setting [8]); 41.8% in experiment [1] (at 50.0 µM); 4% in experiment [2] (setting [7]); 65% in experiment [2] (setting [8]); 55.9% in experiment [2] (at 50.0 µM). For the same molecule, the growth inhibition is 6% in experiment [3] (setting [7]); 78% (active) in experiment [3] (setting [8]); 63.9% in experiment [3] (at 50.0 µM); -5% in experiment [4] (setting [7]); 45% in experiment [4] (setting [8]); 33.2% in experiment [4] (at 50.0 µM). In addition, the growth inhibition in experiment [5] (setting [7]) was -1%; in experiment [5] (setting [8]), 65%; in experiment [5] (at 50.0 µM) it was 54.1%; in experiment [6] (setting [7]), 7%; in experiment [6] (setting [8]), 76% (active); in experiment [6] (at 50.0 µM), 66.7%.

As for `Nc1ccc2nc3c(nc2c1)C(=O)c1ccccc1-3`, the growth inhibition in experiment [1] (setting [7]) is 47%; in experiment [1] (setting [8]) it was 93% (active); in experiment [1] (at 50.0 µM), 85.5% (active); in experiment [2] (setting [7]) it was 10%; in experiment [2] (setting [8]), 93% (active); in experiment [2] (at 50.0 µM), 86.5% (active). Moreover, the growth inhibition in experiment [3] (setting [7]) is 19%; in experiment [3] (setting [8]), 88% (active); in experiment [3] (at 50.0 µM), 85% (active); in experiment [4] (setting [7]), 32%; in experiment [4] (setting [8]), 90% (active); in experiment [4] (at 50.0 µM), 83% (active). For the same molecule, the growth inhibition in experiment [5] (setting [7]) is 15%; in experiment [5] (setting [8]) it was 94% (active); in experiment [5] (at 50.0 µM) it was 87.6% (active); in experiment [6] (setting [7]), 21%; in experiment [6] (setting [8]), 93% (active); in experiment [6] (at 50.0 µM), 89.5% (active).

As for `C=Cc1ccc(B2NCCO2)cc1`, the growth inhibition was -2% in experiment [1] (setting [7]); 99% (active) in experiment [1] (setting [8]); 99.7% (active) in experiment [1] (at 50.0 µM); 7% in experiment [2] (setting [7]); 97% (active) in experiment [2] (setting [8]); 99.5% (active) in experiment [2] (at 50.0 µM). For the same molecule, the growth inhibition is -8% in experiment [3] (setting [7]); 99% (active) in experiment [3] (setting [8]); 99.6% (active) in experiment [3] (at 50.0 µM); 0% in experiment [4] (setting [7]); 74% (active) in experiment [4] (setting [8]); 92.5% (active) in experiment [4] (at 50.0 µM). Further, the growth inhibition in experiment [5] (setting [7]) was 8%; in experiment [5] (setting [8]), 59%; in experiment [5] (at 50.0 µM) it was 99.5% (active); in experiment [6] (setting [7]), 10%; in experiment [6] (setting [8]) it was 99% (active); in experiment [6] (at 50.0 µM), 99.2% (active).

Take `CC(C)CCCC(C)[C@H]1CCC(C2C[C@@H](O)[C@@H]3CC(O)[C@@H](O)C[C@]3(CO)C2=O)[C@]1(C)CCO` (stereo not given in full): the growth inhibition in experiment [1] (setting [7]) is -14%; in experiment [1] (setting [8]), 99% (active); in experiment [1] (at 50.0 µM) it was 92.5% (active); in experiment [2] (setting [7]), -13%; in experiment [2] (setting [8]), 99% (active); in experiment [2] (at 50.0 µM) it was 92.5% (active). Further, the growth inhibition in experiment [3] (setting [7]) is -6%; in experiment [3] (setting [8]), 99% (active); in experiment [3] (at 50.0 µM) it was 91.7% (active); in experiment [4] (setting [7]), 13%; in experiment [4] (setting [8]), 98% (active); in experiment [4] (at 50.0 µM) it was 90.2% (active). Besides, the growth inhibition in experiment [5] (setting [7]) was 4%; in experiment [5] (setting [8]), 98% (active); in experiment [5] (at 50.0 µM), 91.6% (active); in experiment [6] (setting [7]), -10%; in experiment [6] (setting [8]) it was 98% (active); in experiment [6] (at 50.0 µM), 92% (active).

For the molecule `COc1cc2c(c(OC)c1OC)-c1ccc(SC)c(=O)cc1[C@@H](NC1OC(COC(C)=O)C(OC(C)=O)C(OC(C)=O)C1OC(C)=O)CC2` (stereo not given in full), the growth inhibition in experiment [1] (setting [7]) was 0%; in experiment [1] (setting [8]) it was -3%; in experiment [1] (at 50.0 µM) it was -1.6%; in experiment [2] (setting [7]) it was -1%; in experiment [2] (setting [8]) it was -3%; in experiment [2] (at 50.0 µM), 2.55%. Also, the growth inhibition in experiment [3] (setting [7]) is 1%; in experiment [3] (setting [8]), 5%; in experiment [3] (at 50.0 µM), 9.45%; in experiment [4] (setting [7]), 3%; in experiment [4] (setting [8]), -14%; in experiment [4] (at 50.0 µM) it was 74.2% (active). The growth inhibition in experiment [5] (setting [7]) is 0%; in experiment [5] (setting [8]), -7%; in experiment [5] (at 50.0 µM), 0.9%; in experiment [6] (setting [7]), 0%; in experiment [6] (setting [8]) it was -3%; in experiment [6] (at 50.0 µM), 7.15%.
